Measured values: PMC4336329 (PLoS ONE, 2015)
The whole screen tested about 310,000 compounds, of which about 14,000 (4.5%) showed an effect of 50% or more. Effects have a minus sign here. The sample as a whole holds a higher share of strong results than the screen did.

What follows are compounds tested against human ether-à-go-go-related gene (hERG) potassium channel (human, UniProt Q12809) (assay: primary screen, population patch clamp on CHO cells stably expressing hERG; higher = less effect of the substance).
human ether-à-go-go-related gene (hERG) potassium channel, sequence (Q12809 whole entry, looked up): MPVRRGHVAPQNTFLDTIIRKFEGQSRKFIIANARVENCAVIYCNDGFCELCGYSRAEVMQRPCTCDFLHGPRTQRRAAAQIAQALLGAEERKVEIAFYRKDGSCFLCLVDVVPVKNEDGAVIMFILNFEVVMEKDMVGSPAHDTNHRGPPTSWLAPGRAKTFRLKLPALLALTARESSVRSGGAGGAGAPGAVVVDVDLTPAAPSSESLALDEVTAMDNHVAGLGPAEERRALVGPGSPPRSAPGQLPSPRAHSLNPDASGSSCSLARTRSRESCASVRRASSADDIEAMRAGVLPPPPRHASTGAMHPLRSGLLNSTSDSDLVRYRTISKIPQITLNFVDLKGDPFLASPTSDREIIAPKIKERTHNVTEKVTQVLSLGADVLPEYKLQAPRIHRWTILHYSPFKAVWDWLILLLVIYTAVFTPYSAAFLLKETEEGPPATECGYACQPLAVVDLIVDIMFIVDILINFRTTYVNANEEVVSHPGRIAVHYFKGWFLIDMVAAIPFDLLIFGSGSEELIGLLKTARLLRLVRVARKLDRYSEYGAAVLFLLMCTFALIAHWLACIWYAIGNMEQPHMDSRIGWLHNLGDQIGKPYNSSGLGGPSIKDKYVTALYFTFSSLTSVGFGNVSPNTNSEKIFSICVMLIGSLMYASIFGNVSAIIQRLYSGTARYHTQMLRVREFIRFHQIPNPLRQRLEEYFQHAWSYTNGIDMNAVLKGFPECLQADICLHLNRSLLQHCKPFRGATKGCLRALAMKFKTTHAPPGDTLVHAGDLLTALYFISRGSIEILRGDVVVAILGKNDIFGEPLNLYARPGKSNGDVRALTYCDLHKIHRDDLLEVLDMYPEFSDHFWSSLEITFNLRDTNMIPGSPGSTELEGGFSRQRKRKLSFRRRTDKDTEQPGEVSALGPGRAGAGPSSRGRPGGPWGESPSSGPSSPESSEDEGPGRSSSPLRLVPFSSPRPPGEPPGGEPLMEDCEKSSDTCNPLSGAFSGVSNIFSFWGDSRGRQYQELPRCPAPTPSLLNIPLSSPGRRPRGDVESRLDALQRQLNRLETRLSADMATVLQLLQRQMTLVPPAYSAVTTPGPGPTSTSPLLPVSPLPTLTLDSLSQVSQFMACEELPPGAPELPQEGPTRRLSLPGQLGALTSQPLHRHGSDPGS
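Also: peak tail current of the secondary pulse compared with the same well before compound.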

| Compound | hERG current change (%, negative = inhibition) at 10uM [%] |
| --- | --- |
| CCOC(=O)c1c(C)n(C)c2ccc(O)c(CN3CCC(C)CC3)c12 | -23.2 |
| COc1cc(C(=O)N2CCC(O)(c3ccccc3)CC2)cc(OC)c1OC | 14.7 |
| CCCCNC(=O)c1cn(CC)c2cc(N3CCN(C(=O)c4ccco4)CC3)c(F)cc2c1=O | -33.8 |
| CCOC(=O)CN1C(=O)C(O)=C(C(C)=O)C1c1ccccc1 (stereo not drawn) | 11.3 |
| O=C(NCc1ccco1)/C(=C/c1ccccc1)NC(=O)c1ccco1 | 4.72 |
| Cc1cc(NCc2ccco2)nc(N2CCC(C(=O)NC3CCCCC3)CC2)n1 | -71.1 |
| CN(C)c1ccc(CNc2ncc(Br)cc2Br)cc1 | -3.62 |
| O=C(CCCSc1nnc(-c2cccs2)n1CC1CCCO1)c1ccccc1 (stereo not drawn) | -65.1 |
| CCn1c(SCC(=O)c2c[nH]c3ccccc23)nc2cc(S(=O)(=O)N3CCOCC3)ccc21 | 9.49 |
| CCOC(=O)c1oc2ccccc2c1CN1CCN(C(=O)c2ccccc2)CC1 | -41.7 |
| O=C(Nc1cc2c3c(c1)CC(=O)N3CCC2)C1CCCCC1 | -5.43 |
| COC(=O)C1C(=O)CC(C)(O)C(C(=O)OC)C1/C=C/c1ccccc1 (stereo not drawn) | -15.6 |
| Cc1nn(Cc2ccccc2)c(C)c1NC(=O)CCCn1nc(C)c([N+](=O)[O-])c1C | -16.3 |
| CC1N=C2c3ccccc3N=C(SCc3cc(=O)n4cc(Cl)ccc4n3)N2C1=O (stereo not drawn) | -63.6 |
| CCC(C)NC(=O)CN(C1CCCCC1)S(C)(=O)=O (stereo not drawn) | 9.11 |
| Cc1cccc(NC(=S)N(C)C2CCCCC2)c1 | 5.51 |
| COc1ccc(CCC(C)Nc2ccc(F)c(F)c2)cc1 (stereo not drawn) | 5.47 |
| O=C(/C=C/c1ccccc1[N+](=O)[O-])NNC(=O)c1ccncc1 | -7.86 |
| COc1ccc(OCCNC(=O)/C=C/c2ccc([N+](=O)[O-])cc2)cc1 | -64.7 |
| COc1cc2c(cc1NC(=O)C(C)OC(=O)C1CC(=O)N(Cc3ccco3)C1)oc1ccccc12 (stereo not drawn) | -1.77 |
| CCN(C(=O)C1=COCCO1)c1nc2c(C)cccc2s1 | -17.2 |
| COc1ccc(N(C(=O)c2ccco2)C(C(=O)NC2CCCC2)c2cccs2)cc1OC (stereo not drawn) | 1.89 |
| Cc1ccc(N(CC(=O)NC2CCCCC2)S(=O)(=O)c2cccs2)cc1 | 5.9 |
| CSc1cccc(NC(=O)C2CCN(S(=O)(=O)c3cnc[nH]3)CC2)c1 | 9.39 |

| Compound | hERG current change (%, negative = inhibition) at 10uM [%] |
| --- | --- |
| COCCNCCCCSc1ccc(Cl)cc1 | -50.8 |
| O=C(CSc1ccc(Cl)cc1)NCc1ccncc1 | -14.2 |
| CCOc1ccc2nc(NC(=O)CSc3nc4cccnc4n3C)sc2c1 | 17.4 |
| O=C(CCN1C(=O)/C(=C/c2ccccc2F)SC1=S)NC1C=CS(=O)(=O)C1 (stereo not drawn) | 15.3 |
| COc1cc(CNCCCN2CCOCC2)c(Br)cc1OCC(=O)Nc1ccccc1C | -15.3 |
| O=C1CN(CC(=O)Nc2ccc(Cl)cc2)CCN1 | -4.87 |
| CCOc1cc(C=C(C(=O)OC)C(=O)OC)ccc1OCc1ccc([N+](=O)[O-])cc1 | 4.17 |
| COC(=O)c1c(S(C)(=O)=O)nc(-c2ccccc2)[nH]c1=O | -2.13 |
| O=C(CCN1CCN(c2ccccn2)CC1)Nc1ccc(F)cc1 | -42.5 |
| COC(=O)c1cc(N=CC2=C(O)CC(C)(C)CC2=O)cc(C(=O)OC)c1 | -16.3 |
| CC(=O)NC(Nc1nc2c(s1)CCCC2)(C(F)(F)F)C(F)(F)F | 23.8 |
| CCOC(=O)c1c(C)[nH]c(C)c1S(=O)(=O)N1CCOCC1 | 13.8 |
| CCOc1ccc(NS(=O)(=O)c2ccc(NC(=S)NC(=O)CC(C)C)cc2)cc1 | 8.92 |
| CCOc1ccccc1C(=O)Nc1ccc(NC(=O)c2ccccc2)cc1 | 12.7 |
| CCCS(=O)(=O)N1CCCC(C(=O)NCCN(C)Cc2ccccc2)C1 (stereo not drawn) | -8.41 |
| CCOc1ccccc1CN1CCN(Cc2ccc(C)o2)C(CCO)C1 (stereo not drawn) | -12.9 |
| O=C1CC(c2cccc([N+](=O)[O-])c2)c2c(ccc3ccccc23)N1 (stereo not drawn) | 10.3 |
| COc1ccc(CCC(=O)Nc2cccc(Cl)c2)cc1 | -1.25 |
| Cc1c(NS(=O)(=O)c2ccc(Cl)c(C(=O)OCC(=O)NCc3ccco3)c2)c(=O)n(-c2ccccc2)n1C | -51.9 |
| CCc1ccc(CN2CCC(C(=O)Nc3ccc(Oc4ccccc4)nc3)CC2)o1 | -58.9 |
| Cc1cc(C)c(C)c(OCCCCN2CCCCC2)c1 | -52.5 |
| O=C(O)c1ccc(Cl)c(S(=O)(=O)N2CCCCCC2)c1 | -8.34 |
| COc1ccc(OC)c(N)c1.Cl | 20.5 |
| CN1CCN(c2nc(-c3ccccn3)nc3ccccc23)CC1 | -51.4 |
